Bioassay records as filed in PubChem.
ERK EGF block = qHTS Assay for Inhibitors of the ERK Signaling Pathway using a Homogeneous Screening Assay; Stimulation with EGF; Potency, µM (series often up to 11.5 µM), for the others: top-dose activity change, negative = inhibition, hits mostly inhibitors; 130,000 tested, 0.41% active; HEK293-V1b, EGF-stimulated phospho-ERK AlphaScreen; active = well fitted inhibition curve with a large enough effect;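 note: plate controls were stimulated vehicle wells for no effect and unstimulated vehicle basal for full effect; nearly all actives have a fitted effect of over 55% in size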
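Homogeneous cell-based phospho-ERK assay: HEK293/V1b cells in 1% FBS, compound 30 min then EGF 5 min, AlphaScreen luminescence. Activity normalized between DMSO and 25 nM EGF controls; AC50 from Hill modelling.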
* marks the source's active call; other numbers are inactive results; [ ] = remark or other dose. The entries come from a sample that favours hits as a whole. Potency is the fitted concentration of half-maximal effect.

Screening COc1ccc(CCNc2ncnc3sccc23)cc1OC returned ERK EGF block -1.8%.
Screening CN1/C(=C\C(=O)Nc2cccc(Cl)c2)C(C)(C)c2ccccc21 returned ERK EGF block 7.7%.
Screening CCOc1ccc(NC(C)=O)cc1 returned ERK EGF block -17.0%.
N#CCCn1c(=O)c(-c2ccccc2)nc2cnc(N3CCNCC3)nc21 was read as ERK EGF block 8.4%.
`COC(=O)NC(c1ccc2c(c1)OCO2)C(C(=O)OC)C(=O)OC` (stereo not given) gave ERK EGF block -19.2%.
Screening CC1=NN(c2ccccc2)C(=O)/C1=C\C=C1\N(C)c2ccccc2C1(C)C returned ERK EGF block 15.8µM*.
COc1cccc(-c2nc(NCCc3c[nH]c4ccc(OC)cc34)c3ccccc3n2)c1 was read as ERK EGF block 25.1µM*.
`O=C1C=C(O)c2cccc(O)c2C1=O` gave ERK EGF block -16.1%[57.5 µM].
`COc1cc(/C=N/O)ccc1OCc1ccc(Cl)cc1` gave ERK EGF block -11.1%.
For CC(C)Cn1nnnc1S(=O)(=O)CCc1ccccc1 the results were ERK EGF block -1.7%.
Screening COc1ccccc1CN1CCC2(CC1)CCN(S(=O)(=O)c1ccccc1)CC2 returned ERK EGF block 9.9%.
Cc1csc2c(N3CCN(C(=S)Nc4ccc(C(F)(F)F)cc4)CC3)ncnc12 was read as ERK EGF block -17.1%[57.5 µM].
`O=C(Nc1ccc(N2CCOCC2)nc1)c1cccs1` gave ERK EGF block 6.4%.
Screening COc1cc2ncnc(NCc3ccc(C)o3)c2cc1OC returned ERK EGF block 28.2µM*.
For CCOc1ccc(/C(O)=C2/C(=O)C(=O)N(c3ncccn3)C2c2ccc(C)cc2)cc1 (stereo not given) the results were ERK EGF block -3.9%[57.5 µM].
O=C1/C(=C/c2ccccn2)SC(=S)N1c1cccc(O)c1 was read as ERK EGF block 3.8%[57.5 µM].
Cn1cccc1C(=O)N1CCC2(CCN(C(=O)Nc3ccccc3)CC2)CC1 was read as ERK EGF block 1.3%.
O=C(/C=C/c1ccncc1)c1cc(Cl)ccc1O was read as ERK EGF block 9.5%[57.5 µM].
For COc1ccc(/C(=C/Nc2cccc(Br)c2)C(C)=O)cc1OC the results were ERK EGF block 1.9%.
CCc1cc2c(=O)c(-c3ccc4c(c3)OCCO4)coc2cc1OS(C)(=O)=O was read as ERK EGF block -2.1%.
For CN(C)c1ccc(-c2cc(NCc3ccccc3)ncn2)cc1 the results were ERK EGF block 34.5%.
Screening COc1ccc(CNc2cc(-c3ccccc3CN(C)C)ncn2)c(OC)c1 returned ERK EGF block 10.3%.
Screening CCNC1=C(Cl)C(=O)c2ccccc2C1=O returned ERK EGF block 15.5%[57.5 µM].
`CC(=O)N(C1=C(Cl)C(=O)c2ccccc2C1=O)C1CCCCC1` gave ERK EGF block 25.1µM*.
Screening Cc1ccc(S(=O)(=O)Nc2cnc3ccccc3c2)cc1 returned ERK EGF block -3.4%.
CN(C)S(=O)(=O)c1cccc(NC(=S)N/N=C/c2ccco2)c1 was read as ERK EGF block -5.7%[57.5 µM].
`CCC/C=C(\CCC)C(NS(=O)(=O)c1ccc(-c2ccccc2)cc1)c1ccc(C(=O)OC)cc1` (stereo not given) gave ERK EGF block -7.4%.
Cc1c(-c2ccc(O)cc2)nn(-c2ccc(O)cc2)c1-c1ccc(OCCN2CCCCC2)cc1 was read as ERK EGF block -4.4%.
CC(=O)c1cccc2c(O)c(C3=Nc4ccccc4C3=O)[nH]c12 was read as ERK EGF block 25.1µM*.
`Cc1ccc(S(=O)(=O)N2c3ccccc3-c3c(ssc3=S)C2(C)C)cc1` gave ERK EGF block 12.6µM*.
NC(=S)N=Nc1c(O)[nH]c2ccccc12 was read as ERK EGF block 7.4%.
For Cc1ccc2ncnc(NCCCCCC(=O)O)c2c1 the results were ERK EGF block -10.2%[57.5 µM].
`O=C1C(Cl)=C(Nc2ccc3cn[nH]c3c2)C(=O)c2ccccc21` gave ERK EGF block 15.8µM*.
